Experimental data taken from PubChem BioAssay (Tox21).
Results filed as inconclusive are left out. Active and inactive are the calls of the source. Unless noted, calls come from the whole dose curve.

Assays:
[1] = Nuclear factor erythroid 2-related factor 2/antioxidant responsive element (Nrf2/ARE) small molecule agonists: qHTS cell viability counter screen in human keratinocytes (AID 1919968; active = well fitted curve in the direction sought with a large enough effect in the repeat runs; an effect the other way counts as inactive or inconclusive; note: nearly all actives have a fitted effect of over 55% in size; note: potency is the fitted concentration of half-maximal effect)
Outline: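 Parallel cytotoxicity read: KeratinoSens HaCaT cells, compound treatment 23 h, viability by CellTiter-Fluor fluorescence 1 h post-reagent.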

[2] = Nuclear factor erythroid 2-related factor 2/antioxidant responsive element (Nrf2/ARE) small molecule agonists: luciferase reporter gene qHTS assay in human keratinocytes (AID 1919969); note: nearly all actives have a fitted effect of over 35% in size
[3] = biological target: Gonadotropin-releasing hormone receptor (Homo sapiens) (UniProt P30968); experiment: Human gonadotropin-releasing hormone receptor (GnRHR) small molecule agonists, calcium flux assay in GnRHR-HEK293 cells (AID 1920063); note: nearly all actives have a fitted effect of over 35% in size
Outline: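 Calcium flux, agonist mode, human GnRHR stably integrated in HEK293; dye 1 h at 37 C before compound; Ex/Em=480/540 kinetic read, 3 min; 15 concentrations, triplicate.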

[4] = biological target: KiSS-1 receptor (Homo sapiens) (UniProt Q969F8); experiment: Human kisspeptin (KISS1R) small molecule agonists, calcium flux assay in KISS1R-HEK293 cells (AID 1920064; active = well fitted curve in the direction sought with a large enough effect in the repeat runs; an effect the other way counts as inactive or inconclusive)
Outline: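 Triplicate 15-concentration series were applied to dye-loaded human KISS1R HEK293 cells, and agonist-evoked calcium fluorescence was captured for 3 min.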

[5] = G protein-coupled receptor (GPCR) small molecule agonists, calcium flux assay: HEK293 wild type cell line counter screen (AID 1920065)
Outline: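 Non-specific calcium responders were flagged by adding DMSO-dissolved compounds to dye-loaded cells and reading 480/540 nm fluorescence each second for 3 min; ATP served as positive control.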

[6] = p53 small molecule agonists, cell-based qHTS assay with human liver microsomes: qHTS cell viability counter screen (AID 1963579); note: nearly all actives have a fitted effect of over 45% in size; note: potency is the fitted concentration of half-maximal effect
Outline: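 Viability of p53RE-bla cells is measured as CellTiter-Glo luminescence following a 16 h, 37 C incubation with compound, liver microsomes from human donors and NADPH.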

[7] = p53 small molecule agonists, cell-based qHTS assay with rat liver microsomes: qHTS cell viability counter screen (AID 1963580); note: nearly all actives have a fitted effect of over 45% in size
Outline: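 Cytotoxicity counter screen: intracellular ATP measured by CellTiter-Glo luminescence in the same wells as the beta-lactamase reporter read, on HCT-116 p53RE-bla cells exposed 16 h at 37 C to compounds with rat liver microsomes and NADPH, each 0.5 mg/mL final.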

[8] = p53 small molecule agonists, cell-based qHTS assay: qHTS cell viability counter screen (AID 1963581); note: nearly all actives have a fitted effect of over 45% in size
Outline: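 Multiplexed with the reporter read, a CellTiter-Glo step (30 min, room temperature) gauges ATP-based viability of HCT-116 p53RE-bla cells after 16 h compound incubation at 37 C.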

[9] = biological target: 5-hydroxytryptamine receptor 2A (Homo sapiens) (UniProt P28223); experiment: 5-hydroxytryptamine receptor 2A (HTR2A) small molecule antagonists, cell-based qHTS assay (AID 1963586); note: nearly all actives have a fitted effect of over 45% in size
Outline: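 CHO cells stably expressing human HTR2A were plated for 18 h at 37 C, then loaded with calcium dye for 1 h. Compounds were preincubated 5 min at room temperature before DOI (4 nM solution) was added. Kinetic fluorescence was read for 3 min.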

[10] = biological target: 5-hydroxytryptamine receptor 2A (Homo sapiens) (UniProt P28223); experiment: 5-hydroxytryptamine receptor 2A (HTR2A) small molecule agonists, cell-based qHTS assay (AID 1963587); note: nearly all actives have a fitted effect of over 30% in size
Outline: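 CHO cells stably expressing human HTR2A, plated 18 h, loaded with calcium dye 1 h at 37 C. Agonist mode: compounds added and intracellular calcium fluorescence recorded kinetically for 2 min at 1 sec intervals.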

[11] = biological target: Muscarinic acetylcholine receptor M1 (Homo sapiens) (UniProt P11229); experiment: Cholinergic receptor muscarinic 1 (CHRM1) small molecule agonists, cell-based qHTS assay (AID 1963589); note: nearly all actives have a fitted effect of over 35% in size
Outline: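 qHTS, 15-point titration, 3 independent runs: compounds pin-transferred onto dye-loaded CHRM1-CHO cells (human M1), calcium fluorescence followed every second to detect agonism.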

[12] = cAMP Responsive Elements (CRE) small molecule agonists, cell-based qHTS assay (AID 1963590)
Outline: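 Quantitative HTS for CRE agonists: HEK 293T CRE-bla cells, overnight plating, 3 h compound incubation at 37 C/5% CO2, then 2 h room-temperature LiveBLAzer B/G FRET substrate loading.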

[13] = cAMP Responsive Elements (CRE) small molecule antagonists, cell-based qHTS assay (AID 1963591; active = well fitted inhibition curve with a large enough effect in the signal ratio in the repeat runs, not every such curve was filed as active; the % refers to the signal ratio)
Outline: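 Fluorescence intensity from cleaved LiveBLAzer B/G substrate (2 h, room temperature) quantified CRE-bla activity in HEK 293T cells exposed 3 h to compound with 0.25 uM final NKH477.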

[14] = biological target: Beta-2 adrenergic receptor (Homo sapiens) (UniProt P07550); experiment: Adrenergic beta2 receptor (ADRB2) small molecule antagonists, cell-based qHTS assay (AID 1963592); note: series mostly up to about 92 µM; nearly all actives have a fitted effect of over 50% in size
Outline: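 Assay format: CHO-ADRB2 cells, 18-20hr seeding at 37C/5% CO2, then compound plus 1nM isoproterenol agonist mix for 0.5hr RT. Homogeneous time-resolved fluorescence cAMP detection after 1hr, expressed as 665/615 nm ratio.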

[15] = biological target: D(2) dopamine receptor (Homo sapiens) (UniProt P14416); experiment: Dopamine D2 receptor (DRD2) small molecule antagonists, cell-based qHTS assay (AID 1963595; active = well fitted inhibition curve with a large enough effect in the signal ratio in the repeat runs, with a control signal flat; the % refers to the signal ratio)
Outline: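 HEK293 cells stably expressing DRD2, preincubated with 0.1 mM Ro20-1724 and compounds 10 min, were stimulated with 200 nM NKH477 plus 12 nM quinpirole for 30 min at room temperature; cAMP measured by HTRF (665/620 nm).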

[16] = biological target: Muscarinic acetylcholine receptor M1 (Homo sapiens) (UniProt P11229); experiment: Cholinergic receptor muscarinic 1 (CHRM1) small molecule antagonists, cell-based qHTS assay (AID 1963588); note: nearly all actives have a fitted effect of over 40% in size
Outline: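 Compounds were tested at 15 concentrations in three independent runs. Dye-loaded CHRM1-CHO cells were exposed 5 min at room temperature before stimulation by acetylcholine added at 50nM. Intracellular calcium was read kinetically on FDSS for 3 min.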

[17] = biological target: Beta-2 adrenergic receptor (Homo sapiens) (UniProt P07550); experiment: Adrenergic beta2 receptor (ADRB2) small molecule agonists, cell-based qHTS assay (AID 1963593);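 note: CHO cells stably overexpressing human ADRB2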
Outline: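 CHO cells stably over-expressing ADRB2 were plated overnight at 37C, then dosed with compounds plus a stimulation mix containing 100uM IBMX and 25uM Ro-20-1724 for 0.5hr at room temperature. cAMP was measured by HTRF competition, 1hr.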

[18] = biological target: D(2) dopamine receptor (Homo sapiens) (UniProt P14416); experiment: Dopamine D2 receptor (DRD2) small molecule agonists, cell-based qHTS assay (AID 1963594); note: nearly all actives have a fitted effect of over 35% in size
Outline: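 HEK293 cells stably expressing human DRD2, pre-treated with PDE inhibitor Ro20-1724 (0.1 mM final) and compound 10 min at room temperature, then stimulated with NKH477 (200nM […]) for 30 min. cAMP read by HTRF (665/620 nm).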

Measured: Potency

D(2) dopamine receptor (Homo sapiens), sequence (P14416 whole entry, looked up): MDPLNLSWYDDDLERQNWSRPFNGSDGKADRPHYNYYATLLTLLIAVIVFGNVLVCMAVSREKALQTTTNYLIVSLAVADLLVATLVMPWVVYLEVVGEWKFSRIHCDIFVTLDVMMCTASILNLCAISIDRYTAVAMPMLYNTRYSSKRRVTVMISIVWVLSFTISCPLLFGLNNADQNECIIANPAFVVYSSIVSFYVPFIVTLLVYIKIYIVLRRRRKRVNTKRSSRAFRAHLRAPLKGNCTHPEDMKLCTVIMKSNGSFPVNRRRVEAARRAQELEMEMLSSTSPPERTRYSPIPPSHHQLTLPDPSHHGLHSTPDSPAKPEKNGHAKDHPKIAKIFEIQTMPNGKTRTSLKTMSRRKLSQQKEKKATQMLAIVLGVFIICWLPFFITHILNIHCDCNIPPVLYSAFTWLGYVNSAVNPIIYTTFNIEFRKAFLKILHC
Muscarinic acetylcholine receptor M1 (Homo sapiens), sequence (P11229 whole entry, looked up): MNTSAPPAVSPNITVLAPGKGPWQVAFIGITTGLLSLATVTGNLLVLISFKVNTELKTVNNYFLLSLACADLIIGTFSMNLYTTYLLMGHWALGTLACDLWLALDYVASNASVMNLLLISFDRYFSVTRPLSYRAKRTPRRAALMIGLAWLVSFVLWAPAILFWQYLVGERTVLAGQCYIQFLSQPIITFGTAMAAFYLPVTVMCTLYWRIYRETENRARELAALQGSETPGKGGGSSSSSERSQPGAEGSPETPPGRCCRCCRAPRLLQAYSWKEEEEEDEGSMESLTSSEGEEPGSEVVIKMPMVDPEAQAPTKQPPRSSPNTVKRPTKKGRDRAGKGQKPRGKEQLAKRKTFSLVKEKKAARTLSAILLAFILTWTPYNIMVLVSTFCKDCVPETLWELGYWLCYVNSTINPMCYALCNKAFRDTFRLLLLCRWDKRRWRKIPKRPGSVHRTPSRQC
KiSS-1 receptor (Homo sapiens), sequence (Q969F8 whole entry, looked up): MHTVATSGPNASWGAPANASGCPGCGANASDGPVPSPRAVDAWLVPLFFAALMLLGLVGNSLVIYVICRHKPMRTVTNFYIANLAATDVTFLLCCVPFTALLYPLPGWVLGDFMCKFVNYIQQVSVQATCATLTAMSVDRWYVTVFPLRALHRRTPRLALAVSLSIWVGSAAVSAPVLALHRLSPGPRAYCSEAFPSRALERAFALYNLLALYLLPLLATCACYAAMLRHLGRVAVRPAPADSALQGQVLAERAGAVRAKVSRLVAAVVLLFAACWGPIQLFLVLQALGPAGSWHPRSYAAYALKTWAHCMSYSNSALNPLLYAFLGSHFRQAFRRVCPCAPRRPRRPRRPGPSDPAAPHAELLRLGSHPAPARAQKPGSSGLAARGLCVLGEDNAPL
5-hydroxytryptamine receptor 2A (Homo sapiens), sequence (P28223 whole entry, looked up): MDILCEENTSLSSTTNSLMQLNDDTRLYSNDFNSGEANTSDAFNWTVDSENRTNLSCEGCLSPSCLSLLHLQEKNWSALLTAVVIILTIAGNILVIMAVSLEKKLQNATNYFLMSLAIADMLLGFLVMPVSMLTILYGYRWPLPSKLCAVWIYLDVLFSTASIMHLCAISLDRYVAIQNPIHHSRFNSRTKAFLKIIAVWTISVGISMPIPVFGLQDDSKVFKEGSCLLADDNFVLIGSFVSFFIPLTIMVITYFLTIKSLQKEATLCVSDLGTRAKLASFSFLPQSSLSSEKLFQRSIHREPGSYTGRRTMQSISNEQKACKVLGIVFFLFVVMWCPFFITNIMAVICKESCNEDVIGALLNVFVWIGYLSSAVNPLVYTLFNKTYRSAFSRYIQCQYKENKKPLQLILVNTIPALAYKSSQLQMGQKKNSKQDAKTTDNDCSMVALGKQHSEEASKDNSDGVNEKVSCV
Gonadotropin-releasing hormone receptor (Homo sapiens), sequence (P30968 whole entry, looked up): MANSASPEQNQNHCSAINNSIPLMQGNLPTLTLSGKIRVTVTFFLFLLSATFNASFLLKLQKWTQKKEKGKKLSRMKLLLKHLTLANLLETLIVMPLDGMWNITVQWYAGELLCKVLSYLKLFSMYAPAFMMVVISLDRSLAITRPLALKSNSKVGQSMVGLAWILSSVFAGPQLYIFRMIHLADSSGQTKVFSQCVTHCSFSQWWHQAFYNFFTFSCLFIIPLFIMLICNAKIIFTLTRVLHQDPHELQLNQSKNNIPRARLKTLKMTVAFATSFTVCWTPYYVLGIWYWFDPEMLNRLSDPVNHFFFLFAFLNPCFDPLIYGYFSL
Beta-2 adrenergic receptor (Homo sapiens), sequence (P07550 whole entry, looked up): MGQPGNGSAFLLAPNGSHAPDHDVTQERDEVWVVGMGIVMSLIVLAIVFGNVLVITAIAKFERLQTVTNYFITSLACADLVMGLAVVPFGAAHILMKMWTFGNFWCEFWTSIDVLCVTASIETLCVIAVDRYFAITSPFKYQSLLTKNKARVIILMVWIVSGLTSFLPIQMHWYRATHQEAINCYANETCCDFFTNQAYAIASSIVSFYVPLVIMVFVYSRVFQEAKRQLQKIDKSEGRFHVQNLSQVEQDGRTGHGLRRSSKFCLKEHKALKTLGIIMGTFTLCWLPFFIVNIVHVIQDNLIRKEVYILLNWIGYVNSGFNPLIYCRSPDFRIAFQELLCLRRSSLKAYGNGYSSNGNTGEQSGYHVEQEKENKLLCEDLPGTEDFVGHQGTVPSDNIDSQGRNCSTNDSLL

O=C1c2cccc3c2[C@H](CCC3)CN1[C@@H]1CN2CCC1CC2
inactive: [1] | [2] | [3] | [4] | [5] | [6] | [7] | [8] | [9] | [10] | [11] | [12] | [13] | [14] | [15]

CC(C)(C)C(O)/C=C/c1ccc2c(c1)OCO2 (stereo unspecified)
inactive: [1] | [2] | [3] | [4] | [5] | [6] | [7] | [8] | [10] | [16] | [11] | [12] | [13] | [14] | [17] | [18] | [15]

CCNCCO
inactive: [1] | [2] | [3] | [4] | [5] | [6] | [7] | [8] | [9] | [16] | [11] | [12] | [13] | [14] | [17] | [18] | [15]

CCc1ccccc1
inactive: [1] | [2] | [3] | [4] | [5] | [6] | [7] | [8] | [9] | [16] | [11] | [12] | [13] | [14] | [17] | [15]

CC1CCN(CCCC(=O)c2ccc(F)cc2)CC1
inactive: [1] | [2] | [3] | [4] | [5] | [6] | [7] | [8] | [10] | [16] | [11] | [12] | [13] | [14] | [17] | [18]

CCCCCCC(C)Nc1ccc(Nc2ccccc2)cc1 (stereo unspecified)
active: [1] 48.6 µM | [6] 40.8 µM
inactive: [2] | [3] | [4] | [5] | [7] | [8] | [9] | [16] | [11] | [14] | [18]

CC1(C)CCC[C@]2(C)[C@H]3CCO[C@]3(C)CC[C@@H]12
inactive: [1] | [2] | [3] | [4] | [5] | [6] | [7] | [8] | [9] | [16] | [11] | [12] | [13] | [14] | [17] | [18]

CN1C(CSCC(F)(F)F)Nc2cc(Cl)c(S(N)(=O)=O)cc2S1(=O)=O (stereo unspecified)
inactive: [1] | [2] | [3] | [4] | [5] | [6] | [7] | [8] | [10] | [16] | [11] | [12] | [13] | [14] | [17] | [18] | [15]

COc1cc(OC)c2ccc(=O)oc2c1
inactive: [1] | [2] | [3] | [4] | [5] | [6] | [7] | [8] | [9] | [16] | [11] | [12] | [13] | [14] | [18] | [15]

CCCC(=O)O[C@]1(C(=O)CO)CC[C@H]2[C@@H]3CCC4=CC(=O)CC[C@]4(C)[C@H]3[C@@H](O)C[C@@]21C
inactive: [1] | [2] | [3] | [4] | [5] | [6] | [7] | [8] | [9] | [10] | [11] | [12] | [14] | [18]

O=C(O)c1ccc2cc(C(=O)O)ccc2c1
inactive: [1] | [2] | [3] | [4] | [5] | [6] | [7] | [8] | [10] | [16] | [11] | [12] | [13] | [14] | [17] | [18] | [15]

COC(=O)[C@@H]1CC2=CC(=O)CC[C@]2(C)[C@@]23O[C@@H]2C[C@@]2(C)[C@@H](CC[C@@]24CCC(=O)O4)[C@H]13
inactive: [1] | [2] | [3] | [4] | [5] | [6] | [7] | [8] | [10] | [16] | [11] | [12] | [13] | [14] | [18] | [15]

CC(C)OC(=O)c1ccccc1C(=O)OC(C)C
inactive: [1] | [2] | [3] | [4] | [5] | [6] | [7] | [8] | [10] | [16] | [11] | [12] | [13] | [14] | [18] | [15]

OC1CCCCC1c1ccccc1 (stereo unspecified)
inactive: [1] | [2] | [3] | [4] | [5] | [6] | [7] | [8] | [9] | [11] | [12] | [13] | [14] | [18] | [15]
